Source: PubChem BioAssay (several laboratories)
TWEAK Fn14 block: TWEAK-Fn14 signaling inhibition; TWEAK-stimulated Fn14 reporter cells, luciferase luminescence, 8 h; inhibition, % at 10 µM; 360,000 compounds, 2% hits; AID 1159606; in the data active means inhibition above about 50%
LMP1 NFkB inh: Epstein-Barr LMP1 NF-kappaB reporter inhibition; LMP1-induced NF-kappaB luciferase reporter cells, luminescence; inhibition, % at 12.5 µM; 350,000 compounds, 0.69% hits; in the data active means inhibition above about 41%; inconclusive means no clear call, values can overlap the other calls;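 further: 0% = neutral control wells and 100% = reference inhibitor control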
HIF-2a inh: inhibitors of HIF-2a | AID 624352 | 786-0 RCC cells HIF-2a reporter, luciferase luminescence, overnight | inhibition, % at 18.8 µM | 360,000 compounds, 0.72% hits;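 active means inhibition of the luminescence signal of 40% or more relative to plate controls, in a single-dose primary screen at 18.75 µM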
TROY signal inh: TROY signaling inhibition. Q293 LMP1-TROYcd NF-kB luciferase reporter, 4 h. inhibition, % at 10 µM. 360,000 compounds, 0.98% hits;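 active means compounds whose plate-normalised and pattern-corrected inhibition of the luciferase reporter signal at the single screening dose is 50% or more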
Shn3 3UTR inh: reduces Shn3 3'UTR luciferase signal in osteoblasts | Clone20 osteoblast Shn3 3'UTR firefly luciferase, 24 h | inhibition, % at 12.5 µM | 360,000 compounds, 0.52% hits | AID 588674;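 active means mean inhibition of at least 75% with every replicate also reaching 75%; inconclusive means mean inhibition at least 75% but some replicate below; inactive means mean inhibition below 75%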;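 further: 0% = median of neutral control wells and 100% = pilot-screen positive control compound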
TRPM1 prom inh: reduces MITF-dependent TRPM1 promoter luciferase signal; SK-MEL-5 TRPM1 promoter luciferase, 24 h; inhibition, % at 12.5 µM; 330,000 compounds, 0.83% hits; AID 488899;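 active means mean inhibition across replicates of 60% or more, whatever share of single replicates reaches that level; inconclusive means some that reach 60%, reason not given; inactive means mean inhibition across replicates below 60%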
Mdm2-MdmX confirm: confirmation of inhibitors of human Mdm2/MdmX interaction, set 2 | 740 compounds, 99% hits | shares compounds with HIF-2a inh | inhibition, % at 8 µM | SaOS-2 split-luciferase Mdm2/MdmX complementation, luminescence;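 active means mean inhibition of the luminescence signal across two replicates at or above 26 percent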
Target sequence (O15151 whole entry, looked up): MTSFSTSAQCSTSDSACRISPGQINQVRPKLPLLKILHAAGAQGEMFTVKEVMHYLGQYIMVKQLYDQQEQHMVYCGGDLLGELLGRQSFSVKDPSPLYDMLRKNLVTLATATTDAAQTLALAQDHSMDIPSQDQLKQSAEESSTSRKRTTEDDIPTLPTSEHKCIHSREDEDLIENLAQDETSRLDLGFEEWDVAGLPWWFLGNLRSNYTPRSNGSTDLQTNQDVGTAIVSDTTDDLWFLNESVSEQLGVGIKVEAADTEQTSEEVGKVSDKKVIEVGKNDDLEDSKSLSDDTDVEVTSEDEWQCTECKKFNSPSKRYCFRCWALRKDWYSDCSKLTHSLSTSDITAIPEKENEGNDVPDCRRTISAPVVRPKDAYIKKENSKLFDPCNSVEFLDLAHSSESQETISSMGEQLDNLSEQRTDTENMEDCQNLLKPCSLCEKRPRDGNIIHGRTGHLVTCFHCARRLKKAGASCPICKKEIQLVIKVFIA
Target sequence (Q00987 whole entry, looked up): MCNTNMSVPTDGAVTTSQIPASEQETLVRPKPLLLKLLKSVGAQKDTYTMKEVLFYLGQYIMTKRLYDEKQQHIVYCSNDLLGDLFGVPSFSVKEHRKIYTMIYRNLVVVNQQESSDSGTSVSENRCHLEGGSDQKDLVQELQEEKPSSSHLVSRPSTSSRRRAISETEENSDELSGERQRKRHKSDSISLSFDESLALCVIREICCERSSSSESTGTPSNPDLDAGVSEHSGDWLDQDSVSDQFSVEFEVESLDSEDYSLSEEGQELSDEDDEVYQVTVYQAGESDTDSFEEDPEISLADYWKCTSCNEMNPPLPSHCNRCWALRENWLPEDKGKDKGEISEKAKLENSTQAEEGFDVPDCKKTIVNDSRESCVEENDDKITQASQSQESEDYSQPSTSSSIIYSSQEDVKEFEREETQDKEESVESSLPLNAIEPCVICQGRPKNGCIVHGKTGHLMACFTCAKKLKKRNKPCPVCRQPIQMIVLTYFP
HIF-2a inh conf: HIF-2a inhibition, single concentration confirmation; shares compounds with HIF-2a inh; 786-0 RCC cells, HIF-2a luciferase reporter luminescence, overnight; inhibition, % at 18.8 µM; 1,800 compounds, 56% hits; AID 651580;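 active means mean inhibition across four replicates of at least 40 percent at the single tested concentration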
HIF-1a counter: HIF-1a inhibition counter-screen for HIF-2a hits; shares compounds with HIF-2a inh; MiaPaCa-2 HIF-1a luciferase reporter, desferoxamine, overnight; 1,800 compounds, 72% hits; inhibition, % at 18.8 µM;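 active means mean inhibition of the reporter signal across four replicates at the single tested dose of 50% or more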
* = called active by the depositor. Only some compounds are listed: those with a hit (about 3.4% of all), similar ones and a draw of the others.

What do the screens show for `CCCc1ccc(-c2ccc(/C=C/C(=O)O)cc2)nc1`?
TWEAK Fn14 block: 94.3*; LMP1 NFkB inh: 74.5*; HIF-2a inh: 87.2*; TROY signal inh: 13.8; Shn3 3UTR inh: 28.5; TRPM1 prom inh: 86.0*; HIF-2a inh conf: 89.2*; HIF-1a counter: 90.8*

How did Cc1cccc(NC(=O)COc2coc(CN3CCN(c4ccccc4)CC3)cc2=O)c1 do in these assays?
TWEAK Fn14 block: -64.0; LMP1 NFkB inh: -0.3; HIF-2a inh: -4.8; TROY signal inh: 18.7; Shn3 3UTR inh: 22.3; TRPM1 prom inh: 0.3

Results for Cc1csc(=NC(=O)c2ccccc2)n1C ?
TWEAK Fn14 block: 2.2; LMP1 NFkB inh: -11.6; HIF-2a inh: -243.4; TROY signal inh: -32.4; Shn3 3UTR inh: -69.0; TRPM1 prom inh: -59.7

What do the screens show for `Cc1scc(C(=O)N/N=C/c2ccc([N+](=O)[O-])o2)c1C`?
TWEAK Fn14 block: 4.6; LMP1 NFkB inh: 5.3; HIF-2a inh: 61.3*; TROY signal inh: -21.6; Shn3 3UTR inh: 37.5; TRPM1 prom inh: 100.3*; HIF-2a inh conf: 61.9*; HIF-1a counter: 83.6*

What do the screens show for `CC(=O)SC(C[N+](=O)[O-])c1cn(C(C)=O)c2ccccc12` (stereo not drawn)?
TWEAK Fn14 block: 14.3; LMP1 NFkB inh: -3.8; HIF-2a inh: 46.4*; TROY signal inh: -11.4; Shn3 3UTR inh: 34.6; TRPM1 prom inh: 105.8*; HIF-2a inh conf: 96.3*; HIF-1a counter: 85.7*

How did Cc1ccccc1NC(=O)COC(=O)COc1ccc2ccc(=O)oc2c1 do in these assays?
TWEAK Fn14 block: 6.2; LMP1 NFkB inh: 4.3; HIF-2a inh: 4.2; TROY signal inh: 6.6; Shn3 3UTR inh: 14.5

What do the screens show for `Cc1ccc(C(CNS(=O)(=O)c2ccccc2)N2CCN(C)CC2)cc1` (stereo not drawn)?
TWEAK Fn14 block: -3.6; LMP1 NFkB inh: -1.4; HIF-2a inh: 1.4; TROY signal inh: -19.7; Shn3 3UTR inh: 4.9; TRPM1 prom inh: -10.5

What do the screens show for `CCOC(=O)COc1ccc(S(=O)(=O)N2CCN(c3ccccc3)CC2)cc1`?
TWEAK Fn14 block: 9.2; LMP1 NFkB inh: -1.0; HIF-2a inh: 67.0*; TROY signal inh: 1.1; Shn3 3UTR inh: 7.5; TRPM1 prom inh: -19.1; HIF-2a inh conf: 19.1; HIF-1a counter: 0.0

What do the screens show for `CCOc1ccccc1NC(=O)c1nc(S(=O)(=O)Cc2ccccc2)ncc1Cl`?
TWEAK Fn14 block: 74.0*; LMP1 NFkB inh: -30.3; HIF-2a inh: 90.3*; TROY signal inh: 74.8*; Shn3 3UTR inh: 96.3*; TRPM1 prom inh: 78.3*; HIF-2a inh conf: 98.6*; HIF-1a counter: 104.1*

What do the screens show for `O=C(N/N=C/c1ccc([N+](=O)[O-])s1)c1cccc(Br)c1`?
TWEAK Fn14 block: 10.5; LMP1 NFkB inh: 32.5; HIF-2a inh: 12.0; TROY signal inh: -3.0; Shn3 3UTR inh: 29.4; TRPM1 prom inh: 82.3*; Mdm2-MdmX confirm: 63.2*

How did COc1ccc(C(CC(=O)c2ccc(C)cc2)C(C#N)C#N)cc1OC (stereo not drawn) do in these assays?
TWEAK Fn14 block: 87.7*; LMP1 NFkB inh: 13.2; HIF-2a inh: 55.6*; TROY signal inh: 20.2; Shn3 3UTR inh: 60.0; TRPM1 prom inh: 20.5; HIF-2a inh conf: 36.0; HIF-1a counter: 104.7*

How did O=[N+]([O-])c1ccc(-c2ccc(/C=N/Nc3nc(N4CCCC4)nc(N4CCCC4)n3)o2)cc1 do in these assays?
TWEAK Fn14 block: -23.4; LMP1 NFkB inh: -111.1; HIF-2a inh: 11.1; TROY signal inh: -2.4; Shn3 3UTR inh: 33.0; TRPM1 prom inh: 68.5*; Mdm2-MdmX confirm: 90.8*

What do the screens show for `O=C(N/C(=C/c1ccccc1Cl)C(=O)N1CCCCC1)c1ccco1`?
TWEAK Fn14 block: -8.2; LMP1 NFkB inh: -1.5; HIF-2a inh: 11.6; TROY signal inh: 18.2; Shn3 3UTR inh: -6.8; TRPM1 prom inh: 3.1

Results for O=C(c1ccc(F)c(S(=O)(=O)N2CCOCC2)c1)N1CCN(c2ncccn2)CC1 ?
TWEAK Fn14 block: -28.8; LMP1 NFkB inh: 4.9; HIF-2a inh: 9.9; TROY signal inh: 4.2; Shn3 3UTR inh: 20.5; TRPM1 prom inh: 7.6

How did Cc1cc(SCC(=O)Nc2ccc(O)cc2)n2ncc(-c3ccccc3)c2n1 do in these assays?
TWEAK Fn14 block: 16.6; LMP1 NFkB inh: -5.5; HIF-2a inh: -40.1; TROY signal inh: 26.9; Shn3 3UTR inh: 9.8; TRPM1 prom inh: 1.8

Results for CC(C)C[C@@H](CN1CCC[C@@H]1CN1C(=O)C(=O)NC[C@@H]1Cc1ccccc1)N1C[C@H](Cc2ccccc2)N(CC2CCCCCC2)C(=O)C1=O ?
TWEAK Fn14 block: 2.8; LMP1 NFkB inh: 16.1; HIF-2a inh: 79.5*; TROY signal inh: 35.3; Shn3 3UTR inh: -15.1; TRPM1 prom inh: 6.6; HIF-2a inh conf: 7.8; HIF-1a counter: 104.8*

Results for CC1(C(=O)Nc2cccc3c2CCCC3)CCN1C(=O)CCC1CCCC1 (stereo not drawn) ?
TWEAK Fn14 block: 13.8; HIF-2a inh: 9.5; TROY signal inh: -3.5; Shn3 3UTR inh: 13.0

How did COC(=O)COc1ccc(S(=O)(=O)N2CCN(c3ccc(F)cc3)CC2)cc1 do in these assays?
TWEAK Fn14 block: -2.3; LMP1 NFkB inh: 0.9; HIF-2a inh: 46.2*; TROY signal inh: 6.0; Shn3 3UTR inh: -11.7; TRPM1 prom inh: -7.3; HIF-2a inh conf: 21.9; HIF-1a counter: 4.8

How did COc1ccc(/C=N/Nc2nc3ccccc3[nH]2)cc1OC do in these assays?
TWEAK Fn14 block: -9.6; LMP1 NFkB inh: -5.2; HIF-2a inh: -188.0; TROY signal inh: -63.6; Shn3 3UTR inh: -19.2; TRPM1 prom inh: -84.0

How did O=C(CCl)Nc1cc(SCC(O)CO)cc([N+](=O)[O-])c1 (stereo not drawn) do in these assays?
TWEAK Fn14 block: 10.1; LMP1 NFkB inh: 25.4; HIF-2a inh: 86.0*; TROY signal inh: -3.8; Shn3 3UTR inh: 63.5; TRPM1 prom inh: 88.6*; HIF-2a inh conf: 87.7*; HIF-1a counter: 106.9*

Results for CCOC(=O)COc1ccc(S(=O)(=O)N2CCc3ccccc3C2)cc1 ?
TWEAK Fn14 block: -13.9; LMP1 NFkB inh: 2.6; HIF-2a inh: 43.9*; TROY signal inh: 8.0; Shn3 3UTR inh: -7.0; TRPM1 prom inh: -8.4; HIF-2a inh conf: 14.8; HIF-1a counter: -2.0
